Compounds without any hit were thinned out: in the full panel of roughly 79,000, 15% have a hit. Cut-off read from the data, not from the text of the source: active = growth inhibition above about 70%; inactive = the rest. Where a SMILES comes first, the peptide text is derived from it.
Key:
[1] = NCI Yeast Anticancer Drug Screen. Data for the rad50 strain (AID 155);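 note: 0% = growth of vehicle-only cultures of the same strain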; conditions: S. cerevisiae rad50 strain growth inhibition; at 50.0 µM; active compounds read high
Procedure, shortened: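 Compounds were tested on a yeast strain with an engineered DNA damage repair alteration; the reported value is growth inhibition normalised to vehicle treatment.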

[2] = NCI Yeast Anticancer Drug Screen. Data for the mec2-1 strain (AID 157); conditions: S. cerevisiae mec2-1 strain, at 50.0 µM, active compounds read high
Procedure, shortened: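 mec2-1 yeast strain, carrying an alteration in DNA damage repair or cell cycle control, was exposed to compounds; growth inhibition was measured relative to vehicle-treated controls.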

[3] = NCI Yeast Anticancer Drug Screen. Data for the sgs1 mgt1 strain (AID 161);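 note: 0% = growth of cultures given vehicle only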; conditions: S. cerevisiae sgs1 mgt1 strain, at 50.0 µM, active compounds read high
Procedure, shortened: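 Yeast cells carrying a defined DNA-repair defect were exposed to test compounds. Growth inhibition was measured relative to vehicle-treated controls.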

[4] = NCI Yeast Anticancer Drug Screen. Data for the cln2 rad14 strain (AID 165);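 note: 0% = growth equal to vehicle treated cultures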; conditions: S. cerevisiae cln2 rad14 strain, at 50.0 µM, active compounds read high
Procedure, shortened: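 Yeast carrying cln2 and rad14 alterations (cell cycle control and DNA damage repair) were exposed to compounds. Growth inhibition was measured against vehicle-treated controls.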

[5] = NCI Yeast Anticancer Drug Screen. Data for the bub3 strain (AID 167); conditions: S. cerevisiae bub3 mutant strain, at 50.0 µM, active compounds read high
Procedure, shortened: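 Growth of a checkpoint-deficient yeast mutant is measured after compound exposure. Values represent inhibition relative to vehicle.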

[6] = NCI Yeast Anticancer Drug Screen. Data for the mlh1 rad18 strain (AID 175); conditions: S. cerevisiae mlh1 rad18 strain growth inhibition; at 50.0 µM; active compounds read high
Procedure, shortened: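 Growth inhibition of the yeast strain was measured after compound exposure and expressed relative to vehicle-treated controls. The strain carries defined defects in DNA damage repair.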

Measured: growth inhibition

Cc1ccc(N=Nc2ccc(C)cc2NC(=O)Nc2cc(C)ccc2C)cc1
inactive: [1] -3.7% | [2] 8.05% | [3] 27% | [4] -10.9% | [5] 26.1% | [6] -10.4%

CCCC(=O)NC(C)(C)C
inactive: [1] 8.8% | [2] -5.3% | [3] -33.9% | [4] 2.9% | [5] 6.2% | [6] -21%

O=C1/C(=C/c2ccco2)SC(=S)N1C1c2ccccc2Oc2ccccc21
inactive: [1] 25% | [2] 6.65% | [3] 67.2% | [4] 45.6% | [5] -0.4% | [6] 24.8%

CCC(C)C(N)C(=O)NC(Cc1ccc(O)cc1)C(=O)O (stereo not drawn) (H-Ile-Tyr-OH; configuration not given here)
inactive: [1] 16.4% | [2] -2.35% | [3] -0.8% | [4] 15.8% | [5] -10.2% | [6] 21.2%

O=c1[nH][nH]c(=O)c2c1nc(SCCc1ccccc1)n2Cc1ccccc1
inactive: [1] 26.4% | [2] 4.55% | [3] 11.7% | [4] 19.4% | [5] 1.8% | [6] 14.8%

Nc1nc(-c2ccccc2)[nH]c(=O)n1
inactive: [1] -3.3% | [2] -0.45% | [3] -37% | [4] -62.8% | [5] -22.4% | [6] -33%

Cc1ccc(C(=O)N/N=C/c2ccc3ccccc3c2)cc1
inactive: [1] -1% | [2] -13.2% | [3] -5.25% | [4] -13.8% | [5] 33.4% | [6] -5.3%

O=C(/C=C/c1ccccc1)[c-]1[c-][c-][c-][c-]1.[Fe].[c-]1[c-][c-][cH-][c-]1
inactive: [1] 10.9% | [2] 11.6% | [3] 9.05% | [4] 8.1% | [5] 13.8% | [6] 13.2%

COc1ccccc1/C=C/C(=O)c1ccccc(=O)c1O
inactive: [1] -9% | [2] -5.05% | [3] -4.35% | [4] -23.4% | [5] -1.05% | [6] -11.2%

CCOC(=O)C(CSC(=O)c1ccccc1)NC(=O)OCc1ccccc1 (stereo unspecified)
inactive: [1] 40.4% | [2] -3.35% | [3] 21.2% | [4] -29.6% | [5] 2.65% | [6] 20.1%

O=C(/C=C/c1ccc(OCc2ccccc2)c(OCc2ccccc2)c1)OCc1ccccc1
inactive: [1] -12% | [2] -9.65% | [3] -5.15% | [4] -33.9% | [5] -3.45% | [6] -34.8%

COC(=O)CCC(=O)Nc1cc(Cl)c(Cl)cc1Cl
inactive: [1] -14.1% | [2] 8.15% | [3] 6.55% | [4] 1.15% | [5] 9.3% | [6] -7.4%

CCCCC(CC)CCC(C)=O (stereo unspecified)
inactive: [1] 5.8% | [2] -0.8% | [3] 0.35% | [4] 3.3% | [5] 1.75% | [6] -0.9%

CC(O)C(=O)OCCOc1ccccc1 (stereo unspecified)
inactive: [1] 12.7% | [2] -6.3% | [3] -3.05% | [4] 5.5% | [5] -14.3% | [6] -140%

CC(=O)OCC1OC(n2cnc3c(Cl)nc(Cl)nc32)CC1OC(C)=O (stereo unspecified)
inactive: [1] 37.3% | [2] 20.9% | [3] 24.4% | [4] 30.4% | [5] 5.2% | [6] 34.9%

CON(C)C(C#N)=C(C#N)C#N
inactive: [1] 9.75% | [2] 1.85% | [3] 21.1% | [4] 7.05% | [5] 8.1% | [6] 25.2%

CCOC(=O)N/N=C(/OCC)c1ccccc1
inactive: [1] 9.75% | [2] 2.7% | [3] -7.2% | [4] 5.8% | [5] 13.8% | [6] 5.8%

Brc1ccc2noc(-c3ccccc3)c2c1
inactive: [1] 29.4% | [2] 2.25% | [3] 31.6% | [4] -1.6% | [5] 9.95% | [6] 16.9%

COC(=O)N/N=C(\C)C(CN1CCCCC1)C(C1=C(O)c2ccccc2OC1)c1ccccc1 (stereo unspecified)
inactive: [1] 6.15% | [2] 15.7% | [3] 5.25% | [4] 17.1% | [5] 4.9% | [6] 28.9%

COc1cc2c(oc(=O)c3c4occc4cc(OC)c23)c2cccc(OCc3ccccc3)c12
inactive: [1] 2% | [2] 14.9% | [3] -11.8% | [4] 8.35% | [5] -20.9% | [6] 3.85%

N#C/C(=C/NC(=S)Nc1ccccc1)C(N)=O
inactive: [1] -31.6% | [2] -30.8% | [3] -26.8% | [4] -20% | [5] -15.7% | [6] -16.5%

CC(C)C(=O)CC1(O)C(=O)Nc2ccc([N+](=O)[O-])cc21 (stereo unspecified)
inactive: [1] -9.95% | [2] -0.2% | [3] -7.75% | [4] -34.9% | [5] 4.15% | [6] 2.5%

COc1ccc(/C=C2\NC(=S)N(/C=C3\C(=O)Oc4ccccc4C3=O)C2=O)cc1OC
inactive: [1] -5.85% | [2] -17.6% | [3] 13.1% | [4] -7.85% | [5] -13.8% | [6] 6.4%

CC(C)c1cc(C(F)(F)F)nc(NNc2nc(C(C)C)cc(C(F)(F)F)n2)n1
inactive: [1] -19.6% | [2] -25.1% | [3] -16.5% | [4] -13.2% | [5] -15.4% | [6] -34.1%

CCO/C=C1/N=C(c2cccc3ccccc23)OC1=O
inactive: [1] 3.15% | [2] -1.5% | [3] 5.7% | [4] -64.2% | [5] -1.85% | [6] 5.55%

O=C(OCC1CCCO1)c1ccccc1Cl (stereo unspecified)
inactive: [1] 11.8% | [2] -10.2% | [3] -0.95% | [4] -6.6% | [5] 7.2% | [6] 0%

CC(C)CCC[C@@H](C)[C@H]1CC[C@H]2[C@@H]3CC=C4C[C@@H](OC(=O)c5cccc6c(=O)c7ccccc7[nH]c56)CC[C@]4(C)[C@H]3CC[C@]12C
inactive: [1] 12.8% | [2] 16.1% | [3] 3.3% | [4] -4.95% | [5] -3.8% | [6] -28.9%

CCNC(=S)Nc1ccc(OCC)cc1
inactive: [1] 14.2% | [2] 24.3% | [3] 31.4% | [4] -18.1% | [5] 33.9% | [6] 16.4%

Nc1c(Cl)ncnc1NCCCCCCCCCCCCNc1ncnc(Cl)c1N
inactive: [1] -6.4% | [2] 1.75% | [3] 26.1% | [4] -8.95% | [5] -9.7% | [6] 1.85%

COC(=O)C1C(=O)C2OC1C1OC(C)(C)OC21 (stereo unspecified)
inactive: [1] 7.75% | [2] -12.1% | [3] -12.1% | [4] -52.4% | [5] 1.7% | [6] -0.95%

CCCC(=O)Nc1cc([N+](=O)[O-])c([N+](=O)[O-])cc1OC
inactive: [1] -3.7% | [2] -2.55% | [3] 0% | [4] 1.65% | [5] 13.8% | [6] -3%

COc1ccc(C2=C/C(=C/c3cccs3)C(=O)O2)cc1
inactive: [1] -14.2% | [2] 1.45% | [3] -0.15% | [4] -36.9% | [5] 3.75% | [6] 0.15%

Cc1cc(NC(=O)COCC(=O)O)no1
inactive: [1] -7.15% | [2] -24.9% | [3] 5.65% | [4] 9.45% | [5] 0.6% | [6] -9.15%

Cc1cccc(NC(=O)CC(=O)N2N=C(N3c4ccccc4Sc4ccccc43)CC2c2ccccc2)c1 (stereo unspecified)
inactive: [1] -1.85% | [2] -5.5% | [3] -10.1% | [4] -9.55% | [5] -5.35% | [6] -41.8%

Cc1c(COC(=O)NC(C)C)c(COC(=O)NC(C)C)c2n1CCS2(=O)=O
inactive: [1] -26.8% | [2] -20.8% | [3] 4.75% | [4] -32.7% | [5] 0.5% | [6] -21.6%

OCc1cc2ccccc2c2c3c(ccc12)OCO3
inactive: [1] 39.9% | [2] 4.6% | [3] 20.7% | [4] -37.9% | [5] -1.05% | [6] 15.9%
